Measurements taken from article PMC7862700, “An all-to-all approach to the identification of sequence-specific readers for epigenetic DNA modifications on cytosine”.

Columns and labels:
Assay in all cases: DAPPL (digital affinity profiling via proximity ligation, sequencing); 10 mM Tris-HCl pH 7.5, 50 mM NaCl, 1 mM DTT, 4% glycerol, room temperature, 30 min; GST-TFs on glutathione beads, 16-mer random dsDNA library, 0.1% formaldehyde crosslink after washing; high values mean tight binding
[1] = molecular target: T1, FLI1 (Homo sapiens, UniProt Q01543 1-452); settings: protein: recombinant; tags: N-terminal GST; dsDNA, one strand shown
T1 sequence: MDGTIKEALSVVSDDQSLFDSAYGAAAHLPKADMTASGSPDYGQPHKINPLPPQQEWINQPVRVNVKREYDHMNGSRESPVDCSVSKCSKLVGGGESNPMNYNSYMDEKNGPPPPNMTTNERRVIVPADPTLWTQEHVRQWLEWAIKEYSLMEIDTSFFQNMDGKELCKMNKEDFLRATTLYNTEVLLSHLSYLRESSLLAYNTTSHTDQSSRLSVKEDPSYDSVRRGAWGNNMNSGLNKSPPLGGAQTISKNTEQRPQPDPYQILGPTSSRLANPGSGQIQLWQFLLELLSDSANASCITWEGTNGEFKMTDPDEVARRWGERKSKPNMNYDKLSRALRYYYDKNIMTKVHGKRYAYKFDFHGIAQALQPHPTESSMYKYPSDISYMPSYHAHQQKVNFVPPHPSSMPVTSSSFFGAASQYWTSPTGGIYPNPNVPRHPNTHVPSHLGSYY
Outline: (§1)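 Human transcription factors carrying a GST fusion were produced in yeast, bound to glutathione beads, tagged with DNA barcodes and pooled together with a tag-only sample. Each pool was held with 200 nmole of a random double-stranded 16-mer DNA library in Tris/NaCl/DTT/glycerol buffer for 30 min at room temperature, then washed, crosslinked in 0.1% formaldehyde, proximity-ligated with BsaI/T4 ligase (1 h, 37 °C), PCR-amplified and sequenced on an Illumina NextSeq500. Binding signal is the read frequency of each hexamer for a given factor divided by its frequency in the tag-only sample.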

[2] = molecular target: T2, ELK1 (Homo sapiens, UniProt P19419 1-428); settings: protein: recombinant; tags: N-terminal GST; dsDNA, one strand shown
T2 sequence: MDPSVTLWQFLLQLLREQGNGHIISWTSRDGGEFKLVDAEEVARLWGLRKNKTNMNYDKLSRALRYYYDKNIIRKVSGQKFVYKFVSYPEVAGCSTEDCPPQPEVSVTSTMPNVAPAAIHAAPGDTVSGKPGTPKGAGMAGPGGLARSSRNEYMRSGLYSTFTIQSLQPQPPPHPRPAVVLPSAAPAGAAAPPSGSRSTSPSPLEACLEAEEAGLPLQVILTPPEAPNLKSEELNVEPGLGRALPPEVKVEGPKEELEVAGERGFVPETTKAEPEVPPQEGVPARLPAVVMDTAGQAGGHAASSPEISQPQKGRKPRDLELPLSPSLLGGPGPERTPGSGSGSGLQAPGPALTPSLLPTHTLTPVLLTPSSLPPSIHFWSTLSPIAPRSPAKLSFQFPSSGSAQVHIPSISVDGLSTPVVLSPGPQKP
Outline: as §1

[3] = molecular target: T3, GABPA (Homo sapiens, UniProt Q06546 1-454); settings: protein: recombinant; tags: N-terminal GST; dsDNA, one strand shown
T3 sequence: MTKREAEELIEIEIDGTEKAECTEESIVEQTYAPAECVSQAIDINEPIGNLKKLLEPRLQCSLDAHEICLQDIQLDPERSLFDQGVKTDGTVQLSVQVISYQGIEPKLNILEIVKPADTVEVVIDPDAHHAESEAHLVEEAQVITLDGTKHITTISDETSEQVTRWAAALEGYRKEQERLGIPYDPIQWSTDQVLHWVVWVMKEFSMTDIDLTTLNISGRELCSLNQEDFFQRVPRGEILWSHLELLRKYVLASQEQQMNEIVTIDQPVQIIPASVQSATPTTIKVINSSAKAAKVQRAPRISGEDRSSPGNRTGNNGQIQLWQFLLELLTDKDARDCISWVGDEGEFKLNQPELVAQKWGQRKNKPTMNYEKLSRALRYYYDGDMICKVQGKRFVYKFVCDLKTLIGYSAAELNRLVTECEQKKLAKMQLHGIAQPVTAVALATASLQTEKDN
Outline: as §1

[4] = molecular target: T4, ERG (Homo sapiens, UniProt P11308 1-479); settings: protein: recombinant; tags: N-terminal GST; dsDNA, one strand shown
T4 sequence: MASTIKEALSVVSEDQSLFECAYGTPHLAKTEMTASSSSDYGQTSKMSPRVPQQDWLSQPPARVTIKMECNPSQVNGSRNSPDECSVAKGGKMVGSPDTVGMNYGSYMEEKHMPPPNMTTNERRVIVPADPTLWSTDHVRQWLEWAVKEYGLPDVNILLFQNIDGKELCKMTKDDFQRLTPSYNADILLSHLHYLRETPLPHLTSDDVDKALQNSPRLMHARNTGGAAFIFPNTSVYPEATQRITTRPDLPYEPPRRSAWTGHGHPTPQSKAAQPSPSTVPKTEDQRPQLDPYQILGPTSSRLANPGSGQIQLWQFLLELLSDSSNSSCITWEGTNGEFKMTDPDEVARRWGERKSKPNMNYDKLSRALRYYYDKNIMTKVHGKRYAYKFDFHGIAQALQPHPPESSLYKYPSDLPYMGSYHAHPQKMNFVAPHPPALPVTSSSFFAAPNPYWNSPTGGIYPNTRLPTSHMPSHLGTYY
Outline: as §1

[5] = molecular target: ELF1 (Homo sapiens, UniProt P32519 1-619); settings: protein: recombinant; tags: N-terminal GST; dsDNA, one strand shown
Outline: as §1

[6] = molecular target: T5, EHF (Homo sapiens, UniProt Q9NZC4 1-300); settings: protein: recombinant; tags: N-terminal GST; dsDNA, one strand shown
T5 sequence: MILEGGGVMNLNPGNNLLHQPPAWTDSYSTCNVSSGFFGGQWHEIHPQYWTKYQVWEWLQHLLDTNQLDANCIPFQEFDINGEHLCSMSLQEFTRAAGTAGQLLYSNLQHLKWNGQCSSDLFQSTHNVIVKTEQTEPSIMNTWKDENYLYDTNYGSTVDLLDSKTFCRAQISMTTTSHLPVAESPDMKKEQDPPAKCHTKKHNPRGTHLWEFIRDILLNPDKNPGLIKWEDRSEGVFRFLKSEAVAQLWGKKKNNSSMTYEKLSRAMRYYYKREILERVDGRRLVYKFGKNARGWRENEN
Outline: as §1

[7] = molecular target: SPI1 (Homo sapiens, UniProt P17947 1-270); settings: protein: recombinant; tags: N-terminal GST; dsDNA, one strand shown
Outline: as §1

[8] = molecular target: SPIB (Homo sapiens, UniProt Q01892 1-262); settings: protein: recombinant; tags: N-terminal GST; dsDNA, one strand shown
Outline: as §1

[9] = molecular target: T6, ELK3 (Homo sapiens, UniProt P41970 1-407); settings: protein: recombinant; tags: N-terminal GST; dsDNA, one strand shown
T6 sequence: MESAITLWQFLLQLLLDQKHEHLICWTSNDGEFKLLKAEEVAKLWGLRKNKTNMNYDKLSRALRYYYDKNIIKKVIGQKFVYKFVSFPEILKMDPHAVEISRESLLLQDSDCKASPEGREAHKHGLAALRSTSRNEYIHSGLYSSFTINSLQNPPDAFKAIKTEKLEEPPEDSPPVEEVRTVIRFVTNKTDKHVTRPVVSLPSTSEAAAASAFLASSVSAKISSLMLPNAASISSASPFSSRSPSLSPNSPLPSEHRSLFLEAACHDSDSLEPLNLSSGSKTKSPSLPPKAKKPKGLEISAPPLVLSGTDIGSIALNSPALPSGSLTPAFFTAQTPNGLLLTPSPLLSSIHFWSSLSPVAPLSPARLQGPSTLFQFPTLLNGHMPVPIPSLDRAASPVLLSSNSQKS
Outline: as §1

[10] = molecular target: T7, FEV (Homo sapiens, UniProt Q99581 1-238); settings: protein: recombinant; tags: N-terminal GST; dsDNA, one strand shown
T7 sequence: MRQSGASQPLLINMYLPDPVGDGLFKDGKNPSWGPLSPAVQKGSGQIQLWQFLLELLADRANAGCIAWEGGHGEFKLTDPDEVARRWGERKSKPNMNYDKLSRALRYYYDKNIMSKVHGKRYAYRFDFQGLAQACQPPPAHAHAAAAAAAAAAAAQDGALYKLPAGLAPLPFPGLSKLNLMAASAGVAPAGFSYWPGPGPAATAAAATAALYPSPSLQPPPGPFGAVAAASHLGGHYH
Outline: as §1

[11] = molecular target: ETV5 (Homo sapiens, UniProt P41161 1-510); settings: protein: recombinant; tags: N-terminal GST; dsDNA, one strand shown
Outline: as §1

[12] = molecular target: HSF1 (Homo sapiens, UniProt Q00613 1-529); settings: protein: recombinant; tags: N-terminal GST; chain copies: 3; dsDNA, one strand shown
Outline: as §1

[13] = molecular target: T8, SPIC (Homo sapiens, UniProt Q8N5J4 1-248); settings: protein: recombinant; tags: N-terminal GST; dsDNA, one strand shown
T8 sequence: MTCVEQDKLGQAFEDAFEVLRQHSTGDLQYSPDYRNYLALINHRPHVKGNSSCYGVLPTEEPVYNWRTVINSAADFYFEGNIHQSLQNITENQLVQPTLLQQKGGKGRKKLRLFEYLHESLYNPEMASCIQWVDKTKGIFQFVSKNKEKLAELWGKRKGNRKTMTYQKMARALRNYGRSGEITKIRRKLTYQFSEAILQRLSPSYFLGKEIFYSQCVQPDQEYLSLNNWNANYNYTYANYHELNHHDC
Outline: as §1

[14] = molecular target: ELF4 (Homo sapiens, UniProt Q99607 1-663); settings: protein: recombinant; tags: N-terminal GST; dsDNA, one strand shown
Outline: as §1

[15] = molecular target: T9, ELK4 (Homo sapiens, UniProt P28324-2 1-405); settings: protein: recombinant; tags: N-terminal GST; dsDNA, one strand shown
T9 sequence: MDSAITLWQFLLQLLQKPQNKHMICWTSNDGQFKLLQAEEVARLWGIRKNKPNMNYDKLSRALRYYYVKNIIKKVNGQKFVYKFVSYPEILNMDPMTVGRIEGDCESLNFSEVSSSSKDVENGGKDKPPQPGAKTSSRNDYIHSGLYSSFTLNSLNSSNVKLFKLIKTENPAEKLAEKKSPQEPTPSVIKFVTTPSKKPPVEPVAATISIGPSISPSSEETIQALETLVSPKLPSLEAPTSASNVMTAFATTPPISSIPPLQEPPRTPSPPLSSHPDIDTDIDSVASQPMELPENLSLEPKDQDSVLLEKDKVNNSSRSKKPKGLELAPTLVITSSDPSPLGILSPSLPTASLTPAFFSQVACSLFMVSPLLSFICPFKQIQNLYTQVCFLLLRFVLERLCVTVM
Outline: as §1

[16] = molecular target: T10, ETV2 (Homo sapiens, UniProt O00321 1-342); settings: protein: recombinant; tags: N-terminal GST; dsDNA, one strand shown
T10 sequence: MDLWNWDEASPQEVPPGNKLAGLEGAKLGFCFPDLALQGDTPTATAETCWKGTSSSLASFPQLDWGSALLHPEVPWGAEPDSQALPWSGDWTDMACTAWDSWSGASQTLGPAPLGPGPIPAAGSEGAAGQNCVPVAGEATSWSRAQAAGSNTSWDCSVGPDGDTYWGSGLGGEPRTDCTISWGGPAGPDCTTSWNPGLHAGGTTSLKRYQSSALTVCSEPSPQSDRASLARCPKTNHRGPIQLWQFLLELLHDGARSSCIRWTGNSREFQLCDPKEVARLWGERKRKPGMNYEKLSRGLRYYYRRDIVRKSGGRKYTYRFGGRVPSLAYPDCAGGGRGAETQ
Outline: as §1

[17] = molecular target: CRX (Homo sapiens, UniProt O43186 1-299); settings: protein: recombinant; tags: N-terminal GST; dsDNA, one strand shown
Outline: as §1

[18] = molecular target: ETV1 (Homo sapiens, UniProt P50549 1-477); settings: protein: recombinant; tags: N-terminal GST; dsDNA, one strand shown
Outline: as §1

ETV5, sequence (P41161 whole entry): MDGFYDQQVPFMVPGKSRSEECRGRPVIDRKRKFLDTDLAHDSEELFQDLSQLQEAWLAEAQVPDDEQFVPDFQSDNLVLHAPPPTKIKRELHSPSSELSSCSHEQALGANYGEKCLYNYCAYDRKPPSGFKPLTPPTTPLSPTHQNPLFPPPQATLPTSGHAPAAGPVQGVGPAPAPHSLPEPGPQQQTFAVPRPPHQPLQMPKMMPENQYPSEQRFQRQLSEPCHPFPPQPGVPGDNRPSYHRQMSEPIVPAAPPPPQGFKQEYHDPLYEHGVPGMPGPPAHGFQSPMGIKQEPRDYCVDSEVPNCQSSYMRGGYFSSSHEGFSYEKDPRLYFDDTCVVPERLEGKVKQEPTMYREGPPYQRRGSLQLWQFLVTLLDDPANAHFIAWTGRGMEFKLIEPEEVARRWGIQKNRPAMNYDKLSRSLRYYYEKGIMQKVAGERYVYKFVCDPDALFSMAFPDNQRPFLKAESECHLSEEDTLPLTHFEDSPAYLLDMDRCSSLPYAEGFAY
ETV1, sequence (P50549 whole entry): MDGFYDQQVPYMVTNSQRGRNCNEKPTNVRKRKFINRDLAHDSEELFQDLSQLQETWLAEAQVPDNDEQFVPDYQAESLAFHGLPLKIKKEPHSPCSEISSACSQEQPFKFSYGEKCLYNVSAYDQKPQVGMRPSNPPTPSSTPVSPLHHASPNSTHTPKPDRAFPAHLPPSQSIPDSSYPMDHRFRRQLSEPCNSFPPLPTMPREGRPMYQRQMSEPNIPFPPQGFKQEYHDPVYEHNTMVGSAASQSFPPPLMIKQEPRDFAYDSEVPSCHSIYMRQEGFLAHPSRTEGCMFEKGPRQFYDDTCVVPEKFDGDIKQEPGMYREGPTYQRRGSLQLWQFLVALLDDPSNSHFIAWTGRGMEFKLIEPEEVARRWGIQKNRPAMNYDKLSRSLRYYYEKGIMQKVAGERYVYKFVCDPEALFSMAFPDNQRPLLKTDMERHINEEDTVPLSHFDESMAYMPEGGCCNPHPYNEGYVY
CRX, sequence (O43186 whole entry): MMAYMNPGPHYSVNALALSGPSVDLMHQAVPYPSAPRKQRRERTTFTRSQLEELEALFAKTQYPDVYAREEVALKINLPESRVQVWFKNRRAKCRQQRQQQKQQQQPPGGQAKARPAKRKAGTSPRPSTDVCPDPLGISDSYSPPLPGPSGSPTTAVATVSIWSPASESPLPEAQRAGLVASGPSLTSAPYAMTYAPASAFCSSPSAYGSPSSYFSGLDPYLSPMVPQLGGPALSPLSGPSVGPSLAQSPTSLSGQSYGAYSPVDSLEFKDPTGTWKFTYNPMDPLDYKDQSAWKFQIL
SPIB, sequence (Q01892 whole entry): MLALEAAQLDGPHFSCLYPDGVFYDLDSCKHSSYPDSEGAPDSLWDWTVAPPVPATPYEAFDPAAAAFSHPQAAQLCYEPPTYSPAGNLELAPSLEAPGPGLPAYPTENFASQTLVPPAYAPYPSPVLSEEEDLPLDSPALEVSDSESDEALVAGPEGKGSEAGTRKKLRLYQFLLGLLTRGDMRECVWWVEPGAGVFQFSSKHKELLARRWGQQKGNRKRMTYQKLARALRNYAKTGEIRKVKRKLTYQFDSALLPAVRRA
ELF1, sequence (P32519 whole entry): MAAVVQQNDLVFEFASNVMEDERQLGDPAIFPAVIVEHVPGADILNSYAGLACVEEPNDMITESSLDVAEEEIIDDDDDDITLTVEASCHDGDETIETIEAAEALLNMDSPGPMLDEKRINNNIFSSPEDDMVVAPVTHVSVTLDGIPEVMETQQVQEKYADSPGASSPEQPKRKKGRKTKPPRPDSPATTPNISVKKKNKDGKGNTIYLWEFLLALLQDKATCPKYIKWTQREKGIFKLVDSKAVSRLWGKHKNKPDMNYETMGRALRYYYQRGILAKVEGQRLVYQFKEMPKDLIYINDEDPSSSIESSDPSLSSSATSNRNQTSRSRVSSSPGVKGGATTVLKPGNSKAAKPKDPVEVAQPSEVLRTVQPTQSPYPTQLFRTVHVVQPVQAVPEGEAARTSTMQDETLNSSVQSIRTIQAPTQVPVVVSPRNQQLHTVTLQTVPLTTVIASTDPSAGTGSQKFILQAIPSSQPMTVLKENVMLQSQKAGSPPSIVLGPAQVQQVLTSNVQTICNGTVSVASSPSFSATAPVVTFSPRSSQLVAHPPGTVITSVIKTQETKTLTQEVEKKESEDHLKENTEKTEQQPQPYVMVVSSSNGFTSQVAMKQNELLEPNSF
HSF1, sequence (Q00613 whole entry): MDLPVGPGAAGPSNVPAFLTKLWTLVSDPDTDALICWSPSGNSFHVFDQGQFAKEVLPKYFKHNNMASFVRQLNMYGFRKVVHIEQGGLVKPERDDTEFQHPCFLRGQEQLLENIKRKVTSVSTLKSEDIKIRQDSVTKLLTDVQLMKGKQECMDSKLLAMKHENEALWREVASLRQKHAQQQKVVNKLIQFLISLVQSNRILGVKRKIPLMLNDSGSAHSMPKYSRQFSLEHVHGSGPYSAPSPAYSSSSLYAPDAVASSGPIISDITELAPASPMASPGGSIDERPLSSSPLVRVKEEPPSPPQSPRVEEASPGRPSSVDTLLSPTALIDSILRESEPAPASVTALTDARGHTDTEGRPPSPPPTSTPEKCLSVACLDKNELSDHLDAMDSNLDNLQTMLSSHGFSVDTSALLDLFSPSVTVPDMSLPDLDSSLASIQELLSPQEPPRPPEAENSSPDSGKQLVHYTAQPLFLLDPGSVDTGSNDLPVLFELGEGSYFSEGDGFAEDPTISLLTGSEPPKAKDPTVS
ELF4, sequence (Q99607 whole entry): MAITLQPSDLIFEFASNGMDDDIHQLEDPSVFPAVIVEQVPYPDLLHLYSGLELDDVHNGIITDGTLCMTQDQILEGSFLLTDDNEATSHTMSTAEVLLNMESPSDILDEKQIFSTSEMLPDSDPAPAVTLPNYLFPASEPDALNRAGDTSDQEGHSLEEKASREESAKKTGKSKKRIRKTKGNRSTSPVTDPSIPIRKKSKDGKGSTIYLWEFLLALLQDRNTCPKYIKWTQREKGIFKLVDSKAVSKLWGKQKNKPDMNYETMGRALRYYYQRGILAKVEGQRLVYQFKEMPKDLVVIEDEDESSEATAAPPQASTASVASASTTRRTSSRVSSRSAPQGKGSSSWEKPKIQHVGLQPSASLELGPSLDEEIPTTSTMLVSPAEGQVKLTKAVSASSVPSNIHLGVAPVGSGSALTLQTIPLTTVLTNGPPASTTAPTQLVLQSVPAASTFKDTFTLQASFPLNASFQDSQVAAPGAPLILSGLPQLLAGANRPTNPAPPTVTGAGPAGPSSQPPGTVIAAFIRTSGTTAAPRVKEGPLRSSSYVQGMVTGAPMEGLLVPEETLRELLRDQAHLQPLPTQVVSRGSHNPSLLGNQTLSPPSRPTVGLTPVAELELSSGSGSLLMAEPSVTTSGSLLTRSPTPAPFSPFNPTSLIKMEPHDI

Sequence: ACTCGA
- binding signal [1]: 1.35 fold enrichment (6-mer frequency, TF over GST control)
- binding signal [2]: 1.48 fold enrichment (6-mer frequency, TF over GST control)
- binding signal [3]: 1.44 fold enrichment (6-mer frequency, TF over GST control)
- binding signal [4]: 1.22 fold enrichment (6-mer frequency, TF over GST control)
- binding signal [5]: 1.49 fold enrichment (6-mer frequency, TF over GST control)
- binding signal [6]: 1.14 fold enrichment (6-mer frequency, TF over GST control)
- binding signal [7]: 1.26 fold enrichment (6-mer frequency, TF over GST control)
- binding signal [8]: 1.24 fold enrichment (6-mer frequency, TF over GST control)
- binding signal [9]: 1.27 fold enrichment (6-mer frequency, TF over GST control)
- binding signal [10]: 1.29 fold enrichment (6-mer frequency, TF over GST control)
- binding signal [11]: 1.27 fold enrichment (6-mer frequency, TF over GST control)
- binding signal [12]: 1.99 fold enrichment (6-mer frequency, TF over GST control)
- binding signal [13]: 1.51 fold enrichment (6-mer frequency, TF over GST control)
- binding signal [14]: 1.31 fold enrichment (6-mer frequency, TF over GST control)
- binding signal [15]: 1.35 fold enrichment (6-mer frequency, TF over GST control)
- binding signal [16]: 1.46 fold enrichment (6-mer frequency, TF over GST control)
- binding signal [17]: 1.37 fold enrichment (6-mer frequency, TF over GST control)
- binding signal [18]: 1.33 fold enrichment (6-mer frequency, TF over GST control)
